Results on 24 molecules are retold here after PubChem BioAssay (NCATS).

“And” between values parts separate entries of the source, which are not always exact repeats. Equal entries are not always repeated. Records with an inconclusive call do not appear. A call without a number means that no potency is given here. Some compounds were tested as several samples or in several runs, with calls that do not always agree. The source made the active and inactive calls. Unless noted, calls follow the shape of the dose curve; as a rule, active = well fitted curve in the direction sought with a large enough effect; inconclusive = small, poorly fitted or top-dose-only effect, or another doubt; inactive = no such curve, though single readings can be large; an effect the other way counts as inactive or inconclusive.

A short description of assay [1]: Cellular Toxicity (caspase-3) Jurkat (AID 655).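 Also: cells exposed to compound for 16 h at 37 °C before reading.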 Summed up: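 Luminescent caspase-3/7 readout (aminoluciferin substrate cleavage) in human T-cell leukemia Jurkat cells after 16 hr compound exposure. Concentration-response normalized to DMSO and 100 uM tamoxifen; AC50 by standard Hill equation.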
A short description of assay [2]: Cellular Toxicity (caspase-3) HUV-EC-C (AID 656). The procedure, abridged:
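Luminescent caspase-3/7 activation (aminoluciferin substrate cleavage) in HUV-EC-C cells after 16 hr compound exposure, 37°C. Signal normalized to DMSO basal and 100 uM tamoxifen as 100%; AC50 from concentration-response fitted with the Hill equation.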

Assay [3] is described as follows: Cellular Toxicity (caspase-3) SHSY5Y (AID 657).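 Also: cells exposed to compound for 16 hours at 37 °C.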 The procedure, abridged: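 Luminescent caspase-3/7 readout (aminoluciferin release) in SH-SY5Y cells after 16 h compound exposure in complete medium. Activity scaled between DMSO basal and 10 uM staurosporine as 100%; concentration-response fitted to Hill equation for AC50.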
Assay [4] is described as follows: Cellular Toxicity (caspase-3) BJ (AID 658). Summed up:
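qHTS, BJ fibroblasts, 1000 cells/well; 5 hr preincubation, 16 hr compound, 37 °C; Caspase-Glo 3/7 reagent, 1 hr RT; luminescence. DMSO = 0%, 10 uM staurosporine = 100%. Hill-equation AC50.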

Assay [5] can be described thus: Cellular Toxicity (caspase-3) MRC-5 (AID 659). Summed up: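 MRC-5 fibroblasts, 1500/well; 16 h cpd, 37 °C; Caspase-Glo 3/7, 1 h RT; lumi read. Norm: DMSO = 0%, 10 uM staurosporine = 100%. Hill-fit AC50 from qHTS conc-response.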
Assay [6] in a line: Cellular Toxicity (caspase-3) Mesangial (AID 660).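 Also: combined caspase 3 and 7 activity read by Caspase-Glo luminescence; cells exposed to compound for 16 h before the caspase read.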 Summed up: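 Seed cells derived from normal human renal glomeruli, incubate 5 h, add compounds across concentrations and incubate 16 h at 37 °C. Caspase 3/7 activation is then quantified by luciferase light, with AC50 derived by Hill modeling.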
Assay [7] can be described thus: Cellular Toxicity (caspase-3) SK-N-SH (AID 661). The procedure, abridged:
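Cells were seeded and incubated 5 hr at 37 °C, dosed with compound over a concentration range for 16 hr, then given Caspase-Glo 3/7 reagent for 1 hr at room temperature before luminescence reading.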

Assay [8] in a line: Cellular Toxicity (caspase-3) H-4-II-E (AID 663).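 Also: cells exposed to compound for 16 hr before readout.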 The settings on record: Potency: caspase-3 activation. Summed up: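 H-4-II-E rat hepatoma, 1500 cells/well, 5 hr settle at 37 °C; compound 16 hr, 37 °C, complete medium; Caspase-Glo 3/7, 20 min RT; luminescence. DMSO = 0%, 100 uM tamoxifen = 100%; Hill-equation AC50.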
The nature of assay [9]: Cellular Toxicity (caspase-3) Hek293 (AID 664).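 Also: cells exposed to compound for 16 h at 37 °C before readout.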 The procedure, abridged:
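qHTS, HEK293 (human embryonic kidney), 16 h cpd exposure in complete medium. Caspase-3/7 activation = luminescence increase; normalized to DMSO/100 uM tamoxifen; Hill-fit AC50.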

Assay [10] is described as follows: Cellular Toxicity (caspase-3) N2a (AID 665).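 Also: compound exposure lasted 16 h at 37 °C before readout.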 Summed up: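 Caspase-3/7 activation, measured as increased luminescence from aminoluciferin release, is quantified in mouse N2a cells exposed to compounds for 16 h. Values are normalized to DMSO and 10 uM staurosporine, with AC50 derived by Hill modelling.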
Assay [11] in a line: Cellular Toxicity (caspase-3) NIH 3T3 (AID 666).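 Also: caspase signal read after 16 h compound exposure.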 The procedure, abridged:
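Cells were plated at 1000 per well and incubated 5 hr at 37°C, then compound was added for 16 hr. Caspase-Glo 3/7 reagent followed for 20 min at room temperature before luminescence was read.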

Assay [12] addresses Cytochrome P450 3A4 (Homo sapiens) (UniProt P08684). Nature of the assay: qHTS Assay for Activators of Cytochrome P450 3A4 (AID 885). Also: nearly all actives have a fitted effect of over 65% in size. Also: potency is read from the fitted curve at half-maximal effect. The procedure, abridged:
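Human CYP3A4 dealkylates Luciferin-PPXE to luciferin, which luciferase detection converts to light. Substrate was at its KM (25uM), buffer 200mM KPO4, reaction 60 min at RT.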
(qHTS replaces the single test concentration by a dilution series.)

Assay [13] shares this target. In words: qHTS Assay for Inhibitors and Substrates of Cytochrome P450 3A4 (AID 884). Also: nearly all actives have a fitted effect of over 50% in size. Also: potency is read from the fitted curve at half-maximal effect. Summed up: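 Luminescent readout of luciferin produced by CYP3A4 (20 nM) dealkylation of Luciferin-PPXE, 25 uM (its KM). NADPH-driven reaction ran 60 min at RT after 10 min compound preincubation; data scaled to 57 uM ketoconazole as 100% inhibition.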
The nature of assay [14]: Confirmation and Secondary Assay for Modulators of Hemoglobin Beta Chain Splicing at IVS2 654 locus (AID 910).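 Also: HeLa cells stably carrying EGFP split by mutant beta-globin IVS2-654 intron.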 The procedure, abridged: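 HeLa cells stably expressing EGFP interrupted by β-globin IVS2-654 intron, seeded overnight in Opti-MEM/2% FCS, then treated 2 days at 37 °C. Restored splicing read as total peak GFP intensity per well by laser scanning cytometry (488 nm excitation, 500–520 nm emission); 500 nM antisense PNA as control.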

Assay [15] has as its target Guanine nucleotide-binding protein G(i) subunit alpha-1 (Homo sapiens) (UniProt P63096). In words: qHTS Assay for Inhibitors of RGS12 GoLoco Motif Activity (Green Fluorophore) (AID 879).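 Also: negative values mean loss of peptide binding seen as reduced polarization.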 The procedure, abridged:
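A drop in FITC polarization marked displacement of the FITC-tagged RGS12 GoLoco peptide (10 nM) from Gαi1 (50 nM). Compounds were incubated 10 min at room temperature in Tris pH 7.5 buffer containing 150 mM NaCl, 0.1 mM GDP and 0.05% NP40; unlabeled peptide titration served as control.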

The nature of assay [16]: qHTS Assay for Identification of Small Molecule Agonists for Thrombopoietin (TPO) Signaling Pathway (AID 917). Summed up:
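Ba/F3 (mouse) + hTPO receptor + GpIIb-promoter luciferase; IL-3 withdrawn overnight; compound + 26 pM TPO (EC50), 24 hrs, 37 C, 5% CO2; Steadylite luminescence, 10 min RT.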

Assay [17] concerns the target Cytochrome P450 2C9 (Homo sapiens) (UniProt P11712). Nature of the assay: qHTS Assay for Inhibitors and Substrates of Cytochrome P450 2C9 (AID 883). Also: nearly all actives have a fitted effect of over 60% in size. Also: potency is read from the fitted curve at half-maximal effect. Summed up:
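Human CYP2C9 (10nM) with Luciferin-H at 100uM (its KM) in 25mM KPO4; compound preincubated 10 min at 37C, then NADPH regeneration for 60 min at 37C. Luciferin read by luminescence after detection reagent; normalized to 57uM sulphaphenazole as full inhibition.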

Assay [18] concerns the target Cytochrome P450 2D6 (Homo sapiens) (UniProt P10635). In words: qHTS Assay for Inhibitors and Substrates of Cytochrome P450 2D6 (AID 891). Also: nearly all actives have a fitted effect of over 60% in size. Also: potency is read from the fitted curve at half-maximal effect. The procedure, abridged: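 Luminescent read-out of luciferin formed by 5 nM human CYP2D6 demethylating 30 uM Luciferin-ME EGE (Km level) over 60 min at room temperature after NADPH regeneration addition. Data normalized to full inhibition by 1.43 uM quinidine.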

Assay [19] concerns the target Cytochrome P450 2C19 (Homo sapiens) (UniProt P33261). In words: qHTS Assay for Inhibitors and Substrates of Cytochrome P450 2C19 (AID 899). Also: nearly all actives have a fitted effect of over 60% in size. Also: potency is read from the fitted curve at half-maximal effect. Summed up: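 5 nM human CYP2C19 with 10uM Luciferin-H EGE (at KM) in 50mM KPO4, compound preincubated 10 min at 37C, then NADPH regeneration for 60 min at 37C. Luciferin read by luminescence after detection reagent; normalized to 57uM ketoconazole as full inhibition.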

Assay [20] is described as follows: qHTS Assay for Identification of Small Molecule Antagonists for NFkB Signaling Pathway (AID 895; active = well fitted inhibition curve with a large enough effect in the signal ratio, with a control signal flat, not every such curve was filed as active; the % refers to the signal ratio). Summed up: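 ME-180 NFkB-bla cells (beta-lactamase under NFkB response element), plated overnight, treated with compound then 10 pM TNF alpha (about EC50) for 5 hrs at 37 C. LiveBLAzer FRET read at 460/530 nm emission, 405 nm excitation.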

Cytochrome P450 2D6 (Homo sapiens), sequence (P10635 whole entry, looked up): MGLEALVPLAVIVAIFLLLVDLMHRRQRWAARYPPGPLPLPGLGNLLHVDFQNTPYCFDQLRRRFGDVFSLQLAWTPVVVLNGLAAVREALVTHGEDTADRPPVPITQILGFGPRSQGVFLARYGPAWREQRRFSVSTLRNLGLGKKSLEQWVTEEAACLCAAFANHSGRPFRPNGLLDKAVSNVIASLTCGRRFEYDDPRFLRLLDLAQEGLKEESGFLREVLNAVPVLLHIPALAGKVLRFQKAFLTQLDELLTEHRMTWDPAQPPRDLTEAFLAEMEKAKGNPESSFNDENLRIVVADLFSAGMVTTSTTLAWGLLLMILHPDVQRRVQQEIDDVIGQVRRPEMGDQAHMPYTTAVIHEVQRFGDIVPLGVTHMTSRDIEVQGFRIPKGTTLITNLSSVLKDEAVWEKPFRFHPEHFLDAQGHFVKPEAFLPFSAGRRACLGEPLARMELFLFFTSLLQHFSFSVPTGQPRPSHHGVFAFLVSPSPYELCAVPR
Cytochrome P450 3A4 (Homo sapiens), sequence (P08684 whole entry, looked up): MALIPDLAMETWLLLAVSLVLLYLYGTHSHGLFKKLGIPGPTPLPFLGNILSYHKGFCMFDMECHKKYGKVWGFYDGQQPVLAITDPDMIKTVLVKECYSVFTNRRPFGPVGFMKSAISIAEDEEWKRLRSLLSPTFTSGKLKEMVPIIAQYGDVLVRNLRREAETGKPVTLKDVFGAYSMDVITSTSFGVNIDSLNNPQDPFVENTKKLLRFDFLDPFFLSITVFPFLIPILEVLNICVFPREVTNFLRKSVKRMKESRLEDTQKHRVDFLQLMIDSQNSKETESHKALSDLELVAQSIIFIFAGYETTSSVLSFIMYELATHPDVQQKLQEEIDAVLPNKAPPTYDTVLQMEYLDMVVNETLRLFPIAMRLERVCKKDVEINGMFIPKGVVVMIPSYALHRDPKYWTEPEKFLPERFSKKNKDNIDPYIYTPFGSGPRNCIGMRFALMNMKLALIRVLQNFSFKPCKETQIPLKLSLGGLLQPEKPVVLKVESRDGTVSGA
Cytochrome P450 2C19 (Homo sapiens), sequence (P33261 whole entry, looked up): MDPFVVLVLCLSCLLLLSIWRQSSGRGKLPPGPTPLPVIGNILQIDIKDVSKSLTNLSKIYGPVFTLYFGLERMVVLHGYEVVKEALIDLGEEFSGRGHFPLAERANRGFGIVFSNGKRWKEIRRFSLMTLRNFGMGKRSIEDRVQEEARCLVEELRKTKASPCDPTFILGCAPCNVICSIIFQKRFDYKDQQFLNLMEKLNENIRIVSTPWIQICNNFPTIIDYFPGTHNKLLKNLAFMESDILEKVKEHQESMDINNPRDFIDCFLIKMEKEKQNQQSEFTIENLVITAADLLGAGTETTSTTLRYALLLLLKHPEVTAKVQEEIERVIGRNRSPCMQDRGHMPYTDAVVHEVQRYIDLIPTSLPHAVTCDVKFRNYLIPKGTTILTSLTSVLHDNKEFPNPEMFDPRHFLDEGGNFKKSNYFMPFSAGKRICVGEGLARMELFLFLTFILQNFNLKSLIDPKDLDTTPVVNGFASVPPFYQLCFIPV
Guanine nucleotide-binding protein G(i) subunit alpha-1 (Homo sapiens), sequence (P63096 whole entry, looked up): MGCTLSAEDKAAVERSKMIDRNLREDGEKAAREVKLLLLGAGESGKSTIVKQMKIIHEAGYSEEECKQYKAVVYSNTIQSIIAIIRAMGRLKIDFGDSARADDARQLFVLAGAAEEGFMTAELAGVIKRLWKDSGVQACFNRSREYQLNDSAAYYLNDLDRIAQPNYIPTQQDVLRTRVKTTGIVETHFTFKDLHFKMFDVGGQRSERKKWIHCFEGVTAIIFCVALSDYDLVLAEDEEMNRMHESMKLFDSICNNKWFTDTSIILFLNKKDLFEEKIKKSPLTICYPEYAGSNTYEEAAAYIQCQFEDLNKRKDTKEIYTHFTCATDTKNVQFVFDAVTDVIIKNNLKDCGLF
Cytochrome P450 2C9 (Homo sapiens), sequence (P11712 whole entry, looked up): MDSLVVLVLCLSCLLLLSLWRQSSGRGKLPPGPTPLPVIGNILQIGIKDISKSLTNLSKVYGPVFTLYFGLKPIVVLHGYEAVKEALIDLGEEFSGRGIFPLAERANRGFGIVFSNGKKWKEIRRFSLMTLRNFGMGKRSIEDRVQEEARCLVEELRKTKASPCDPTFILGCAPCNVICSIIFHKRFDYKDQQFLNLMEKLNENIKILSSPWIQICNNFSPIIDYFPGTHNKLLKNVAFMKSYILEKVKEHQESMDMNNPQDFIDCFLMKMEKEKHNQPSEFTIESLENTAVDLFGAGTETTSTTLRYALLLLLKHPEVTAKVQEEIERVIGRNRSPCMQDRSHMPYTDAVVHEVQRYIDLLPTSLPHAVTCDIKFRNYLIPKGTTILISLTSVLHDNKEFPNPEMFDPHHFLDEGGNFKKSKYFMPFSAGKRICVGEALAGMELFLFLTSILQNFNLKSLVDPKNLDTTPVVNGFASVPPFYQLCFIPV

For `CC(C)(c1ccc(O)cc1)c1ccc(O)cc1`, the Potency entry in [1], in [3], in [8], in assay [11] and in assay [12] was “inactive” throughout. In addition, the call in assay [2], in [4], in assay [5], in assay [6], in assay [7] and in assay [9] was inactive. The result in assay [10] was inactive.
As to `Cc1cc(C(C)(C)C)c(O)c(C(C)(C)C)c1`, the Potency entry in assay [1], in assay [3], in assay [8], in assay [11] and in assay [13] was “inactive” throughout. Moreover, the result in [2], in assay [4], in assay [5], in assay [6], in assay [7] and in [10] was inactive. Also, in assay [14], the call was inactive.
Regarding `O=C(O)Cc1ccc(OCCNC[C@H](O)c2ccccc2)cc1`, the Potency entry in assay [13] was “inactive”.
As for `C[N+](C)(C)CCO`, the molecule was called inactive in assay [15], in [14] and in assay [16]. Further, in [13], the Potency is 31600 nM (active).
As to `COc1ccccc1N1CCN(CCN2C(=O)CC3(CCCC3)CC2=O)CC1`, in [15], the result was inactive. In [12], the Potency result was “inactive”.
`C1N2CN3CN1CN(C2)C3`: the Potency entry in assay [13] was “inactive”. In addition, the molecule was classed as inactive in assay [14].
For `CCOC(=O)NNc1nncc2ccccc12`, in assay [13], the Potency entry was “inactive”. Further, the outcome in assay [14] was inactive.
With `CCN(CC)CCOc1ccc(/C(=C(\Cl)c2ccccc2)c2ccccc2)cc1`, the Potency result in [17] and in [13] was “inactive” each time. The Potency in assay [18] was 5010 nM (active). In addition, the outcome in [14] was inactive.
Regarding `C[C@@H](C1=C(CCN(C)C)Cc2ccccc21)c1ccccn1`, the Potency is 501 nM (active) in assay [17] and 2510 nM (active) in assay [19].
Regarding `O=C1NC(c2cccc([N+](=O)[O-])c2)=CCN1c1ccccc1O`, the molecule was called inactive in [15] and in assay [16]. Also, the Potency result in [17] and in [18] was “inactive” in each case. Besides, the Potency result in assay [19] was “inactive and 6.31 µM (active)”.
Consider `Nc1ncnc2nc[nH]c12`, for which, in assay [13], the Potency entry was “inactive”. Besides, the molecule was classed as inactive in assay [14].
Turning to `O=[N+]([O-])c1ccc(-c2nc(-c3ccc(F)cc3)c(-c3ccncc3)[nH]2)cc1`, the molecule was called inactive in [15]. Further, in assay [13], the Potency is 158 nM (active). For the same molecule, the Potency entry in assay [12] is “inactive”.
Regarding `CN(C)c1cc2c(Nc3ccc4c(cnn4Cc4ccccc4)c3)ncnc2cn1`, the outcome in assay [15] was inactive. Also, the Potency in assay [13] was 5010 nM (active). Moreover, the Potency result in assay [12] is “inactive”.
Turning to `COC(=O)c1c(Cl)c(Cl)c(C(=O)OC)c(Cl)c1Cl`, the Potency entry in [13] was “inactive”. The molecule was classed as inactive in assay [14].
Take `CC(C)N(CCC(=O)c1ccc2ccccc2c1)Cc1ccccc1`: the call in assay [15] was inactive. Moreover, the Potency result in assay [12] was “inactive”. Moreover, the Potency in assay [18] is 2000 nM (active).
As for `CC(NCCC(c1ccccc1)c1ccccc1)c1ccccc1` (stereo unspecified), the call in [14] was inactive.
In the case of `Cc1ccc2c(Cl)cc(Cl)c(O)c2n1`, the Potency result in [13] was “inactive”. Further, the result in assay [14] was inactive.
As for `OC(CCCN1CCCCC1)(c1ccccc1)c1ccccc1`, the Potency in [18] is 126 nM (active).
With `CN(C(=O)C(Cl)Cl)c1ccc(OC(=O)c2ccco2)cc1`, the Potency entry in assay [13] is “inactive”.
On to `CC(=O)OCC[N+](C)(C)C`, for which the Potency result in assay [13] was “inactive”. The molecule was called inactive in assay [14].
On to `NC(N)=NCCCCN=C(N)N`, for which the outcome in [15], in [20], in [14] and in [16] was inactive.
As for `Brc1ccc([C@H]2CN3CCSC3=N2)cc1`, in assay [15], the outcome was inactive. The Potency entry in [12] is “inactive”.
Regarding `O=C(O)/C=C(\CC(=O)O)C(=O)O`, the Potency entry in [13] was “inactive”. For the same molecule, the outcome in [14] was inactive.
For `Cc1nn(-c2ccccc2)c(C)c1/C=N/N1CCN(Cc2ccccc2)CC1`, in assay [13], the Potency result is “inactive”. Further, in [12], the Potency was 10000 nM (active).
